# According to PubChem BioAssay (EPA / NIEHS):
# Values joined by “and” are separate entries in the source; they are usually repeats but may differ in a detail not shown here. Identical values can stand only once. Results filed as inconclusive are left out. Active and inactive are the calls of the source. The calls were made as follows: active = hit-call score of the fitted dose curve at least 0.9, where 1 is the maximum; inconclusive = response in the unintended direction; inactive = score below 0.9.
# What was measured:
# [1] = target: human AKT serine/threonine Kinase 1 (AKT1), AKT1 (gene 207) (UniProt P31749); assay: NVS_ENZ_hAKT1: NovaScreen (NVS) Enzymatic Assay for human AKT serine/threonine Kinase 1 (AKT1) (AID 2283138)
# Outline: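 Screening first at 25 uM (duplicate), with threshold-passing chemicals re-tested in concentration series to a 50 uM maximum. Kinase activity read by fluorescence with mobility-shift separation of substrate and product, 1 h after dosing, DMSO baseline.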
# [2] = target: human Beta-secretase (BACE), BACE1 (gene 23621) (UniProt P56817); assay: NVS_ENZ_hBACE: NovaScreen (NVS) Enzymatic Assay for human Beta-secretase (BACE) (AID 2283140);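 also: hits are inhibitors that reduce fluorescent substrate signal versus DMSO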
# Outline: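 Enzyme from SF9 cells was incubated 1 hour with compound and fluorogenic substrate, activity read by fluorescence. Single-concentration duplicates at 25 uM preceded concentration-response follow-up; fitting relative to DMSO baseline.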
# Caspase-3 (Homo sapiens) = Caspase-3 (Homo sapiens) (UniProt P42574); assay: NVS_ENZ_hCASP3: NovaScreen (NVS) Enzymatic Assay for human Caspase 3 (CASP3) (AID 2283139)
# Outline: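 Single-concentration screening at 25 uM in duplicate, with concentration-response follow-up to a 50 uM maximum for chemicals passing the threshold. Caspase-3 (human, E. coli-expressed) activity was read as substrate fluorescence after 1 h, with loss of signal relative to DMSO.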
# [3] = target: human AKT serine/threonine Kinase 2 (AKT2), AKT2 (gene 208) (UniProt P31751); assay: NVS_ENZ_hAKT2: NovaScreen (NVS) Enzymatic Assay for human AKT serine/threonine Kinase 2 (AKT2) (AID 2283141)
# Outline: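 Cell-free fluorescence/electrophoretic mobility shift readout of recombinant human AKT2 activity, 1 h after chemical dosing. Duplicate primary screen at 25 uM, then singleton concentration-response up to 50 uM; loss of signal versus DMSO baseline.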
# CDK2 (gene 1017) = CDK2 (gene 1017) (UniProt P24941); assay: NVS_ENZ_hCDK2: NovaScreen (NVS) Enzymatic Assay for human Cyclin-Cependent Kinase 2 (CDK2) (AID 2283144)
# Outline: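 Compounds screened in duplicate at 25 uM, then in singleton concentration-response to a maximum of 50 uM, against recombinant CDK2; kinase activity read 1 hr after dosing by fluorescence with mobility-shift separation of substrate and product.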
# [4] = target: human Caspase 2 (CASP2), CASP2 (gene 835) (UniProt P42575); assay: NVS_ENZ_hCASP2: NovaScreen (NVS) Enzymatic Assay for human Caspase 2 (CASP2) (AID 2283135)
# Outline: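 Single-point duplicate testing at 25 uM preceded concentration series topping at 50 uM. Activity of the recombinant E. coli-derived protease was followed by fluorescent substrate cleavage 1 h post-dosing, relative to DMSO.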
# [5] = target: human Acid Phosphatase 1 (ACP1), ACP1 (gene 52) (UniProt P24666); assay: NVS_ENZ_hACP1: NovaScreen (NVS) Enzymatic Assay for human Acid Phosphatase 1 (ACP1) (AID 2283136)
# Description: NVS_ENZ_hACP1 is a biochemical, single-readout assay that uses extracted gene-proteins from SF9 in a cell-free assay. Measurements were taken 1.5 hours after chemical dosing in a 384-well plate.NVS_ENZ_hACP1 is one of one assay component(s) measured or calculated from the NVS_ENZ_hACP1 assay. It is designed to make measurements of enzyme activity, a form of enzyme reporter, as detected with fluorescence intensity signals by Fluorescence and electrophoretic mobility shift technology.Data from the assay component NVS_ENZ_hACP1 was analyzed into 1 assay endpoint. This assay endpoint, NVS_ENZ_hACP1, was analyzed in the positive analysis fitting direction relative to DMSO as the negative control and baseline of activity. Using a type of enzyme reporter, loss-of-signal activity can be used to understand changes in the enzymatic activity as they relate to the gene ACP1. Furthermore, this assay endpoint can be referred to as a primary readout, because this assay has produced multiple assay endpoints where this one serves a enzymatic activity function. To generalize the intended target to other relatable targets, this assay endpoint is annotated to the phosphatase intended target family, where the subfamily is acid phosphatase. […]
# [6] = target: human Caspase 5 (CASP5), CASP5 (gene 838) (UniProt P51878); assay: NVS_ENZ_hCASP5: NovaScreen (NVS) Enzymatic Assay for human Caspase 5 (CASP5) (AID 2283137)
# Outline: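 Loss of fluorescent signal versus DMSO scored for E. coli-derived human CASP5 cleaving a fluorescent substrate, 2 h post-dosing; compounds first tested at 25 uM in duplicate, hits rerun in concentration series with 50 uM top concentration.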
# [7] = target: human Aurora Kinase A - serine/threonine-protein Kinase 6 (AurA), AURKA (gene 6790) (UniProt O14965); assay: NVS_ENZ_hAurA: NovaScreen (NVS) Enzymatic Assay for human Aurora Kinase A - serine/threonine-protein Kinase 6 (AurA) (AID 2283142)
# Outline: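 Recombinant human AurA activity read by fluorescence after mobility-shift separation of product from substrate; 1 hour incubation. Chemicals first run in duplicate at 25 uM, then concentration series to 50 uM if over threshold; fitted relative to DMSO.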
# [8] = target: human Caspase 4 (CASP4), CASP4 (gene 837) (UniProt P49662); assay: NVS_ENZ_hCASP4: NovaScreen (NVS) Enzymatic Assay for human Caspase 4 (CASP4) (AID 2283143)
# Outline: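 Compounds were first tested in duplicate at 25 uM, and hits were titrated singly to a 50 uM maximum. Recombinant protease from E. coli was read by fluorescence 2 h post-dose, and activity loss was fitted against the DMSO baseline.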
# Sequence of Caspase-3 (Homo sapiens) (P42574 whole entry, looked up): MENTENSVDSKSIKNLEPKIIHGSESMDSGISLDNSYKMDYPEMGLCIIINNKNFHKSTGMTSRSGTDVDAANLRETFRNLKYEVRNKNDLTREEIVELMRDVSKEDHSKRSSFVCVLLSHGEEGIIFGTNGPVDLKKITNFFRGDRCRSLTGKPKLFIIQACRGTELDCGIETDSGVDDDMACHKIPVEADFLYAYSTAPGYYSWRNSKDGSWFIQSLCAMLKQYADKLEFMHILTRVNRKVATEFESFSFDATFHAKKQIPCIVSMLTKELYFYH
# Sequence of human AKT serine/threonine Kinase 2 (AKT2), AKT2 (gene 208) (P31751 whole entry, looked up): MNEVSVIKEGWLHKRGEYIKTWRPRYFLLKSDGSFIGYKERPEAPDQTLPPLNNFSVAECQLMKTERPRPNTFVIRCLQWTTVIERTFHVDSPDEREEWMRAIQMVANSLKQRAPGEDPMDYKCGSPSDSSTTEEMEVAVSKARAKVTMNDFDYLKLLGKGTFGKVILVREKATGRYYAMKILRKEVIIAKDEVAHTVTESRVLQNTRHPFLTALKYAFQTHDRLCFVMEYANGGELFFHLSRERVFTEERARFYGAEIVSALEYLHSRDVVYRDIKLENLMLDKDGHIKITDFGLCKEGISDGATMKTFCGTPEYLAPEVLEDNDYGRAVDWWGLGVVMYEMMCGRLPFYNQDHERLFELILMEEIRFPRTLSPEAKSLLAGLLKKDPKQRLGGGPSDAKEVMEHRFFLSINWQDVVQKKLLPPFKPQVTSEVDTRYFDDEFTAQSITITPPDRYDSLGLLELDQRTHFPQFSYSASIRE
# Sequence of human Caspase 2 (CASP2), CASP2 (gene 835) (P42575 whole entry, looked up): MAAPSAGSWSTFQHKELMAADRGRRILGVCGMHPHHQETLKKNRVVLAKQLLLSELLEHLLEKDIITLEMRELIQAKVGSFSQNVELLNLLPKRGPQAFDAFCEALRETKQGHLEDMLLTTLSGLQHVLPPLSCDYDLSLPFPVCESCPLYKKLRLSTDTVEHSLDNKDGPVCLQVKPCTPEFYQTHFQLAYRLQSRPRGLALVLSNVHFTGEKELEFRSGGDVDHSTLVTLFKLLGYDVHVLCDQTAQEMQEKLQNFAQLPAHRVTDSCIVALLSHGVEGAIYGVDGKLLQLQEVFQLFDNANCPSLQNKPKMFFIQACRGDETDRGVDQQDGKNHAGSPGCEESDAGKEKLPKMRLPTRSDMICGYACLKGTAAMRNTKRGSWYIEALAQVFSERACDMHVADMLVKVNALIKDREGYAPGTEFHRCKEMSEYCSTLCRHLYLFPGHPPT
# Sequence of human Caspase 4 (CASP4), CASP4 (gene 837) (P49662 whole entry, looked up): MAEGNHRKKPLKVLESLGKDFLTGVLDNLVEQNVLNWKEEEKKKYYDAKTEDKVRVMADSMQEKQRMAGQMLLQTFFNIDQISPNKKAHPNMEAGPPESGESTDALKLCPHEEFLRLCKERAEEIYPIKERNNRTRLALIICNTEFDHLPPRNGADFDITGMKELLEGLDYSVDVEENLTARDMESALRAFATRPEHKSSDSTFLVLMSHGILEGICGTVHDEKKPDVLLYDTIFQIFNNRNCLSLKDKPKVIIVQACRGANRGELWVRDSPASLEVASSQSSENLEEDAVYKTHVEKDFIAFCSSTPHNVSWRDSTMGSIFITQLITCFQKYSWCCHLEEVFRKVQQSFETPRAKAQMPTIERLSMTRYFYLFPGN
# Sequence of human Aurora Kinase A - serine/threonine-protein Kinase 6 (AurA), AURKA (gene 6790) (O14965 whole entry, looked up): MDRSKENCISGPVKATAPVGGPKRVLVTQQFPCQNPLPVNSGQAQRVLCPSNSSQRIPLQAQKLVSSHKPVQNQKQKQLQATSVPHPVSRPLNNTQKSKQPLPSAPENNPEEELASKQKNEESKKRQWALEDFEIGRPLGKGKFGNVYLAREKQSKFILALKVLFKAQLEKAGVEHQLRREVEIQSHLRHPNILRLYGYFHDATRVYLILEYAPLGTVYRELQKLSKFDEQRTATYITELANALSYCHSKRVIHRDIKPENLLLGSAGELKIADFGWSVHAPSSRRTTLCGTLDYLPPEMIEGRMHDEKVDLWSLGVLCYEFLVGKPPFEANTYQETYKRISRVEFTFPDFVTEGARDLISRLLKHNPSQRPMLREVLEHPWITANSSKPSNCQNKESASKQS
# Sequence of human Caspase 5 (CASP5), CASP5 (gene 838) (P51878 whole entry, looked up): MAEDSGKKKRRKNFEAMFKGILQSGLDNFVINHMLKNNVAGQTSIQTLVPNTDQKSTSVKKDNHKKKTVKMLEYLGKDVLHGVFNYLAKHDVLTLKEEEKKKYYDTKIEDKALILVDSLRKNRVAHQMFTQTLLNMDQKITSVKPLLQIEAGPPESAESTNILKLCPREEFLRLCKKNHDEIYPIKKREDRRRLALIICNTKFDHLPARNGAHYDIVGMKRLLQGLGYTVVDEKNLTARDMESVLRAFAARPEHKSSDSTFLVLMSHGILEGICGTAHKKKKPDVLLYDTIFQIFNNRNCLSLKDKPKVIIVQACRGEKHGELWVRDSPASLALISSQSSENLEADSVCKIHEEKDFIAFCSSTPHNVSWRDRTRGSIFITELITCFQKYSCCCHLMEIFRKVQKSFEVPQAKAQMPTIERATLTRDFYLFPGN
# Sequence of human Beta-secretase (BACE), BACE1 (gene 23621) (P56817 whole entry, looked up): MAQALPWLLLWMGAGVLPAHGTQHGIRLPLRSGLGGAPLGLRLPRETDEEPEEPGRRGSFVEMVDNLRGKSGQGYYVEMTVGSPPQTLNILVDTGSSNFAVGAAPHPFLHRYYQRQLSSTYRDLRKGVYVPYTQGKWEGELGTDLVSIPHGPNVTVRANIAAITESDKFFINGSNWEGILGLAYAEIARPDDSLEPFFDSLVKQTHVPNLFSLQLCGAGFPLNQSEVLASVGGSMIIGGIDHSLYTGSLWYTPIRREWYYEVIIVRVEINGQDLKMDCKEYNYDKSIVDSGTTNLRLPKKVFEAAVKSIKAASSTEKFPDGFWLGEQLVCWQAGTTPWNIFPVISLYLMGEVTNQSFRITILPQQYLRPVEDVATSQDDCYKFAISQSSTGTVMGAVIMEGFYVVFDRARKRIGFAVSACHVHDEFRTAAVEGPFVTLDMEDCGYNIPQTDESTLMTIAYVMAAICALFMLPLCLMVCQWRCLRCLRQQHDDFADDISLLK
# Sequence of human AKT serine/threonine Kinase 1 (AKT1), AKT1 (gene 207) (P31749 whole entry, looked up): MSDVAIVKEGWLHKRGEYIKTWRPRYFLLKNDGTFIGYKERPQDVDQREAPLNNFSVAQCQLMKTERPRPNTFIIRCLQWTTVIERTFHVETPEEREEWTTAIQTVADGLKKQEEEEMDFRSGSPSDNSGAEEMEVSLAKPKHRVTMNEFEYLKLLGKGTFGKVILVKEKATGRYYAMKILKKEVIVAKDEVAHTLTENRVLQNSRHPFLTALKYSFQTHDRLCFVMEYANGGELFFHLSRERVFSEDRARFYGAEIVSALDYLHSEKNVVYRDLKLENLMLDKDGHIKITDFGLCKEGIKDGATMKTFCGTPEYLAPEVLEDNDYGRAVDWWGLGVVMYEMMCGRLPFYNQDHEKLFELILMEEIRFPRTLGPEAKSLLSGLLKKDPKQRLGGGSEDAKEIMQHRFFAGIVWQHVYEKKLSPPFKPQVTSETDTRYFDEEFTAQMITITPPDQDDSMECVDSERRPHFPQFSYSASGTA
# Sequence of human Acid Phosphatase 1 (ACP1), ACP1 (gene 52) (P24666 whole entry, looked up): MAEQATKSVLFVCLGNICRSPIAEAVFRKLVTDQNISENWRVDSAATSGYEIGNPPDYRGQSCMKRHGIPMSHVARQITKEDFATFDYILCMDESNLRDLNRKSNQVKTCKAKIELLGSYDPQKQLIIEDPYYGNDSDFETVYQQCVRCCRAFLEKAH
smiles,measurement,setting,value
CCCCOC(=O)c1ccccc1C(=O)O,outcome,[1],inactive
same,outcome,[2],inactive
CC(COc1ccc(Oc2ccccc2)cc1)Oc1ccccn1 (configuration not stated),AC50,[2],37.2 µM (active)
CCOP(=O)(SC(C)CC)N1CCSC1=O (configuration not stated),outcome,[1],inactive
COc1ccc(C(=CC(=O)N2CCOCC2)c2ccc(Cl)cc2)cc1OC,outcome,Caspase-3 (Homo sapiens),inactive
CSc1nnc(C(C)(C)C)c(=O)n1N,outcome,[3],inactive
CCCCSP(=O)(SCCCC)SCCCC,outcome,[2],inactive
CCCCN(CC)c1c([N+](=O)[O-])cc(C(F)(F)F)cc1[N+](=O)[O-],outcome,CDK2 (gene 1017),inactive
C#CCC1=C(C)C(OC(=O)C2C(C=C(C)C)C2(C)C)CC1=O (configuration not stated),outcome,[2],inactive
CCNc1nc(Cl)nc(NC(C)(C)C#N)n1,outcome,CDK2 (gene 1017),inactive
Nc1c(Cl)cc([N+](=O)[O-])cc1Cl,outcome,[1],inactive
same,outcome,[3],inactive
CCOP(=O)(NC(C)C)Oc1ccc(SC)c(C)c1 (configuration not stated),outcome,CDK2 (gene 1017),inactive
CN(C)[C@@H]1C(=O)C(C(N)=O)=C(O)[C@@]2(O)C(=O)C3=C(O)c4c(O)cccc4[C@@](C)(O)[C@H]3[C@H](O)[C@@H]12,AC50,[4],10.8 µM (active)
same,AC50,[5],23.1 µM (active)
same,AC50,[6],5.15 µM (active) and 683 nM (active)
same,AC50,[2],12.6 µM (active) and 7.9 µM (active)
same,AC50,[7],29.4 µM (active)
same,AC50,[8],11.9 µM (active)
CCOP(=S)(OCC)SCCSCC,outcome,Caspase-3 (Homo sapiens),inactive
S=C1NCCN1,outcome,[4],inactive
same,outcome,[5],inactive
same,outcome,[6],inactive
same,outcome,[1],inactive
same,outcome,[2],inactive
same,outcome,[7],inactive
same,outcome,[8],inactive
CC(C)=CC1C(C(=O)OCN2C(=O)C3=C(CCCC3)C2=O)C1(C)C (configuration not stated),AC50,Caspase-3 (Homo sapiens),18.1 µM (active)
same,AC50,[2],25 µM (active)
CSc1nc(NC(C)C)nc(NC(C)C)n1,outcome,[3],inactive
COP(=O)(NC(C)=O)SC (configuration not stated),outcome,Caspase-3 (Homo sapiens),inactive
O=C(O)c1cc(Oc2ccc(C(F)(F)F)cc2Cl)ccc1[N+](=O)[O-],outcome,[3],inactive
CCC(=O)Nc1ccc(Cl)c(Cl)c1,outcome,[8],inactive
CC(C)[C@H](C(=O)O[C@H](C#N)c1cccc(Oc2ccccc2)c1)c1ccc(Cl)cc1,AC50,[2],1.19 µM (active)
same,outcome,[7],inactive
CON=C(C(=O)OC)c1ccccc1CON=C(C)c1cccc(C(F)(F)F)c1,outcome,[2],inactive
O=c1ccc(=O)[nH][nH]1,outcome,[4],inactive
Cc1ccn2nc(S(=O)(=O)Nc3c(F)cccc3F)nc2n1,outcome,[6],inactive
CCC(CC)Nc1c([N+](=O)[O-])cc(C)c(C)c1[N+](=O)[O-],outcome,[2],inactive
CC[C@H](C)[C@H]1O[C@]2(C=C[C@@H]1C)C[C@@H]1C[C@@H](C/C=C(\C)[C@@H](O[C@H]3C[C@H](OC)[C@@H](O[C@H]4C[C@H](OC)[C@@H](NC)[C@H](C)O4)[C@H](C)O3)[C@@H](C)/C=C/C=C3\CO[C@@H]4[C@H](O)C(C)=C[C@@H](C(=O)O1)[C@]34O)O2,outcome,[6],inactive
same,outcome,Caspase-3 (Homo sapiens),inactive
same,AC50,[2],9.68 µM (active)
